Our source for the Potency values is PubChem BioAssay AID651815 (National Center for Advancing Translational Sciences (NCATS), 2012).

The whole screen tested about 2,100 compounds, of which about 1,100 (52%) were called active. Not shown: some 29% with an inconclusive outcome. Calls follow the shape of the dose curve; as a rule, active = well fitted inhibition curve with a large enough effect; inconclusive = small, poorly fitted or top-dose-only effect; inactive = no such curve, though single readings can be large or run the other way. The set was probably picked from earlier hits. This is one part of the list.
Potency is read from the fitted curve at half-maximal effect.

Chain of DNA dC->dU-editing enzyme APOBEC-3F (Homo sapiens) (Q8IUX4 whole entry, looked up): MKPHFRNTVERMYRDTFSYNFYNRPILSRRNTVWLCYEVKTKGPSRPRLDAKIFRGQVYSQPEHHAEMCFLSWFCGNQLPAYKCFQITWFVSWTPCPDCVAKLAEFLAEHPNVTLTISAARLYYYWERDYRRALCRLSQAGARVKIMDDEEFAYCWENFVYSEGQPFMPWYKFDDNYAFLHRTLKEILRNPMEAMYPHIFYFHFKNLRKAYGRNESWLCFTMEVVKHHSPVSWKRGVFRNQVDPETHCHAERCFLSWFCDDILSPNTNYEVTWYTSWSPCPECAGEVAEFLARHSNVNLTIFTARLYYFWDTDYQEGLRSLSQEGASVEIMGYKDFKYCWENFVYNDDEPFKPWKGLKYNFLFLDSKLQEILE

This experiment has as its target DNA dC->dU-editing enzyme APOBEC-3F (Homo sapiens) (UniProt Q8IUX4). The experiment in a line: qHTS for inhibitors of Vif-A3F interactions: Cherry picks counterscreen. Also: nearly all actives have a fitted effect of over 65% in size. To be noted: HeLa A3F-eYFP/Vif cells, eYFP fluorescence, 24 h; series mostly up to 46.1 µM. The method in brief: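 Rescue of Vif-driven A3F-eYFP degradation read as cellular eYFP fluorescence after 24 h compound exposure (several concentrations) in stable HeLa cells; MG132 (2 mM stock) as positive control.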
Regarding `c1ccc2c(c1)nc(N1CCOCC1)c1nnnn12`, the Potency was 20.6 µM (active).

Regarding `COCCNC(=S)N/N=C(\C)c1ccccc1O`, the Potency entry is “inactive”.

As for `COc1cc2nc(/C=C/c3ccc(N(C)C)cc3)sc2cc1SC`, the Potency is 11.6 µM (active).

For `O=C(N/N=C/c1cccc2ccccc12)c1n[nH]c2c1CCCC2`, the Potency is 1.98 µM (active).

Turning to `COCc1cc(C)nc(SCC(=O)Nc2ccc3[nH]c(=O)[nH]c3c2)c1C#N`, the Potency result is “inactive”.

Regarding `O=C1CSC(=S)N1Cc1cccnc1`, the Potency was 13 µM (active).

Turning to `COc1ccc(C(=O)c2sc3nc4c(c(C(F)(F)F)c3c2N)CN(C(C)=O)CC4)cc1OC`, the Potency is 23.1 µM (active).

For `CO/N=C\CC(=O)Nc1ccc(Cl)c(Cl)c1`, the Potency is 9.94 µM (active).

In the case of `CCN(CC)c1ccc2cc(-c3nnc(-c4ccccc4)o3)c(=O)oc2c1`, the Potency is 0.112 µM (active).

On to `COc1cccc(NC(=O)c2sc3nc(C)c(C(=O)Nc4ccc(C)cc4C)c(-c4ccco4)c3c2N)c1`, for which the Potency entry was “inactive”.

For the molecule `COc1ccc2c(n1)Sc1nc3ccccc3nc1N2`, the Potency is 3.26 µM (active).

`COc1ccc(NC(=O)c2c(Cl)n(C)c3ccccc23)cc1`: the Potency was 14 µM (active).

In the case of `Cc1nnc(SCC(=O)NCc2ccccc2F)c2nn(-c3ccc(Cl)cc3)c(C)c12`, the Potency was 14.6 µM (active).

Regarding `CCn1c(SCC(=O)Nc2cccc(O)c2)nc2c1c(=O)n(C)c(=O)n2C`, the Potency entry is “inactive”.

For the molecule `O=C(N/N=C/c1ccc(Cl)cc1)c1cc(-c2cccnc2)nc2ccccc12`, the Potency was 4.44 µM (active).

For `COc1ccc(C(=O)NC(=S)NCc2cccnc2)cc1Cl`, the Potency entry was “inactive”.

`CCc1ccc2nc(N(CCCN(C)C)C(=O)c3ccc(S(=O)(=O)N(C)C4CCCCC4)cc3)sc2c1`: the Potency result is “inactive”.

Regarding `CN(C)C=Nc1c(Br)cc(Br)c2nonc12`, the Potency was 9.2 µM (active).

`Cc1cc(N/N=C/c2ccc([N+](=O)[O-])o2)nc2ccccc12`: the Potency is 20.6 µM (active).

As for `Cc1cc2nc3c(=O)n(C4CCCCC4)c(=O)[nH]c3nc2cc1N`, the Potency was 9.2 µM (active).

For the molecule `CCOC(=O)c1ccc(NC(=O)CSc2nc(-c3ccc(OC)cc3)cc(C(F)(F)F)c2C#N)cc1`, the Potency is 23.1 µM (active).

For the molecule `COC(=O)c1sc2nc(CSc3ccc(Br)cc3)[nH]c(=O)c2c1C`, the Potency entry was “inactive”.

For the molecule `CC(C)CC(=O)NC(=S)N(Cc1ccccc1)Cc1ccccc1`, the Potency entry is “inactive”.

In the case of `CC(=O)n1c2ccccc2c2nc3ccccc3nc21`, the Potency is 5.8 µM (active).

For the molecule `COc1cccc(Cn2c(-c3nonc3NC(C)=O)nc3ccccc32)c1`, the Potency is 9.2 µM (active).

With `Cc1[nH]c2ccccc2c1/C=C/c1cc[n+](C)cc1`, the Potency was 6.27 µM (active).

As for `O=C1/C(=C/c2c[nH]c3ccccc23)CCC/C1=C\c1c[nH]c2ccccc12`, the Potency is 23.1 µM (active).

Regarding `COc1ccc2c(c1)c1nc3ccccc3nc1n2CC(=O)OC(C)C`, the Potency is 3.66 µM (active).

For `Cc1ccccc1OCCc1c(C)[nH]c(=S)[nH]c1=O`, the Potency is 2.23 µM (active).

For the molecule `CCc1cccc2cc3c(N)c(C(=O)Nc4ccc(S(=O)(=O)N5CCCC5)cc4)sc3nc12`, the Potency was 6.27 µM (active).

Take `N#CCSc1ccccc1NC(=O)COc1ccc(-c2nnco2)cc1`: the Potency is 17.7 µM (active).

Take `CC(C)OC(=O)c1c2c(n3ccccc13)C(=O)c1ccccc1C2=O`: the Potency is 8.2 µM (active).

Regarding `Cc1ccsc1/C=N\NC(=O)c1n[nH]c2c1CCC2`, the Potency was 3.96 µM (active).

As to `CCCCN1C(=O)/C(=C/C=C2\Oc3ccccc3N2CC)SC1=S`, the Potency result is “inactive”.

As for `COCCCNC(=S)N/N=C/c1ccc(OC)cc1`, the Potency result is “inactive”.

On to `OCCCn1c(C2CCCN2c2nc(-c3ccc(Cl)cc3)cs2)nc2cc(Cl)c(Cl)cc21` (stereo not drawn), for which the Potency result is “inactive”.

In the case of `CCOc1ccccc1C1CC(=O)NC2=C1C(=O)CCC2` (stereo not drawn), the Potency is 12.5 µM (active).

As to `O=C1C=C(Nc2ccc(Cl)cc2Cl)CC(c2ccco2)C1` (stereo not drawn), the Potency was 4.98 µM (active).

For the molecule `O=C(NCCc1ccccc1Cl)c1ccc(Cn2c(=O)c3cccn3c3cccnc32)cc1`, the Potency was 18.4 µM (active).

Turning to `Cc1cccc(NC(=O)/C=C/c2ccc([N+](=O)[O-])s2)c1`, the Potency is 7.31 µM (active).

As for `Cc1nc2c3cc(F)ccc3n(Cc3ccccc3F)c2s1`, the Potency is 12.5 µM (active).

For `CCOCCC(=O)Nc1ccc2c(c1)c(=O)n(C)n2C/C=C/c1ccccc1`, the Potency is 15.8 µM (active).

In the case of `Cc1ccc2[nH]c(C(=O)NN=C3CCCCC3)c(-c3ccccc3)c2c1`, the Potency entry is “inactive”.

For the molecule `CN1C(=O)C(O)(C2COC(C)(C)CC2=O)c2cc(Br)ccc21` (stereo not drawn), the Potency entry is “inactive”.

As for `CCOC(=O)c1cnc(-n2nc(C)cc2C)nc1NNc1nc(-c2ccccc2)cc(-c2ccccc2)n1`, the Potency entry is “inactive”.

On to `CCN1/C(=C/c2cccc[n+]2C)Sc2ccc(OC)cc21`, for which the Potency is 20.6 µM (active).

On to `COc1ccc(CN2C(=O)C(C)Nc3ncnc(N4CCc5ccccc5C4)c32)cc1` (stereo not drawn), for which the Potency was 2.8 µM (active).

On to `COc1cccc(C2=CC(c3ccccc3)n3nnnc3N2)c1` (stereo not drawn), for which the Potency is 1.98 µM (active).

Turning to `Cc1cc([N+](=O)[O-])ccc1-c1ccc(/C=N/NC(=O)c2ccc(Br)o2)o1`, the Potency was 20.6 µM (active).

Consider `Cc1ccc(/C=N/NC(=O)c2ccc3ccccc3c2)s1`, for which the Potency was 2.23 µM (active).

Regarding `C/C(=N\NC(=O)C(C)n1nc(C)c([N+](=O)[O-])c1C)c1ccccc1O` (stereo not drawn), the Potency entry was “inactive”.

Regarding `COc1ccc(N/C=C/c2nc(SC)nnc2C)cc1`, the Potency was 18.4 µM (active).

In the case of `CCC(=O)Nc1nc2ccc(NC(=O)c3cc(OC)c(OC)c(OC)c3)cc2s1`, the Potency result is “inactive”.

Turning to `CCC(=O)Nc1nonc1-c1nc2ccccc2n1Cc1ccccc1`, the Potency is 17.7 µM (active).

For the molecule `Cc1ccc(NC(=O)/C=C/c2ccc([N+](=O)[O-])s2)c(C)c1`, the Potency is 18.4 µM (active).

Regarding `COc1ccc(/C=N\NC(=O)c2ccccc2F)cc1COc1ccc(F)cc1F`, the Potency was 2.23 µM (active).

Turning to `CCOc1ccc(NC(=O)Cn2c(=O)n(Cc3ccc(C(=O)NCc4ccc(C)cc4)cc3)c(=O)c3ccccc32)cc1`, the Potency is 14.6 µM (active).

As to `Cc1ccc(C)c(Nc2nn3c(=O)c4ccc(C(=O)NCc5cccs5)cc4nc3s2)c1`, the Potency is 20.6 µM (active).

`CCN1C/C(=C\c2cccc([N+](=O)[O-])c2)C(=O)/C(=C/c2cccc([N+](=O)[O-])c2)C1`: the Potency is 2.5 µM (active).

Regarding `CCc1cc(/C=C/c2ccnc3ccccc23)ccc1N(C)C`, the Potency is 20.6 µM (active).

Regarding `O=C(NCc1ccccc1Cl)c1cccc2c1C(=O)c1ccc(-c3ccc(OC(F)(F)F)cc3)cc1S2(=O)=O`, the Potency is 16.4 µM (active).

With `Cc1ccc(-c2cc(C(=O)N/N=C/c3c[nH]c4ccccc34)[nH]n2)cc1`, the Potency is 3.53 µM (active).

`CCOC(=O)Cc1csc(NC(=O)c2sc3nc4c(C)cc(C)cc4cc3c2N)n1`: the Potency is 16.4 µM (active).

For `CCn1nc(-c2ccccc2)c2nc3ccccc3nc21`, the Potency is 20.6 µM (active).

`CC(C)NC(=S)N/N=C1\CCCCc2ccccc21`: the Potency result was “inactive”.

On to `COc1cc(C2c3cc4c(cc3OC(C)(N3CCCC3)C2C)OCO4)cc(OC)c1OC` (stereo not drawn), for which the Potency was 1.25 µM (active).

In the case of `CCn1ncc(/C=N\NC(=O)c2csc3ccccc23)c1C`, the Potency is 2.5 µM (active).

In the case of `CCCn1nc(C(=O)N2CC(=O)Nc3ccccc32)c2ccccc2c1=O`, the Potency was 11.2 µM (active).

With `Clc1ccc(/C=N/NC2=Nc3cccc4cccc2c34)cc1`, the Potency is 18.4 µM (active).

With `COc1ccc2nc(NC(=S)NC(=O)c3ccco3)sc2c1`, the Potency entry is “inactive”.

Regarding `Cc1cccc(N2CCN(C(=O)c3ccncc3)CC2)c1C`, the Potency was 9.94 µM (active).

For the molecule `Cc1cc(C)n(-c2nnc3n2N=C(c2c[nH]c4ccccc24)CS3)n1`, the Potency was 12.5 µM (active).

With `O=C1CN(C(=O)c2cc(Br)c(Br)s2)c2ccccc2N1`, the Potency was 6.27 µM (active).

Turning to `COc1ccc2oc(=O)c(-c3nc4ccccc4o3)cc2c1`, the Potency is 14.6 µM (active).

For `Cc1cccc(CN2C(=O)N/C(=C/c3ccc(C)s3)C2=O)c1`, the Potency is 12.5 µM (active).

For `COc1ccc(N=Cc2c(O)n(-c3cccc(C)n3)c(=O)c3ccccc23)c(OC)c1`, the Potency is 23.1 µM (active).

Consider `CCOc1ccc(C(C)=O)cc1COc1cccnc1[N+](=O)[O-]`, for which the Potency was 9.94 µM (active).

`N#CC1=C(N)Oc2cc(N)ccc2C1c1cccc(F)c1` (stereo not drawn): the Potency is 2.5 µM (active).

With `CCOc1cc(/C=C(\C#N)c2nc(-c3cccs3)c(NC(C)=O)s2)ccc1O`, the Potency result was “inactive”.

In the case of `COc1cc(-c2cc(NC=O)c3ncc(-c4ccc(C(C)=O)cc4)n3c2)cc(OC)c1OC`, the Potency is 17.7 µM (active).

For the molecule `O=C1c2cccc3c(N4CCCCC4)ccc(c23)C(=O)N1c1ccccc1O`, the Potency entry was “inactive”.

For `Cc1ccc2nc(/C(C#N)=C/c3ccc(-c4cccc(Cl)c4)o3)[nH]c2c1`, the Potency is 8.2 µM (active).

Turning to `O=Cc1sc(Nc2ccccc2)nc1Cl`, the Potency was 16.4 µM (active).

As to `COc1cc(C(=O)N/N=C/C2CC=CCC2)cc(OC)c1OC` (stereo not drawn), the Potency result is “inactive”.

Take `COc1ccc(NC(=O)c2sc3nc(-c4cccnc4)ccc3c2N)cc1OC`: the Potency was 5.8 µM (active).

On to `N#Cc1c(Nc2ccccc2)[n+]([O-])c2ccc(Cl)cc2[n+]1[O-]`, for which the Potency entry is “inactive”.

For `O=c1c2ccccc2nc(/C=C/c2ccc([N+](=O)[O-])o2)n1CCCO`, the Potency was 23.1 µM (active).

Take `CCn1c(/C=C/c2ccc([N+](=O)[O-])o2)nc2ccccc2c1=O`: the Potency was 11.6 µM (active).

With `O=C(O)c1cc(-c2ccc(/C=C3/SC(=S)N(Cc4ccccc4)C3=O)o2)ccc1Cl`, the Potency is 14.6 µM (active).

`N#CCSc1ccccc1NC(=O)CN1C(=O)NC(CCc2ccccc2)C1=O` (stereo not drawn): the Potency entry was “inactive”.

With `COc1ccc2cc(-c3nc(Cl)c4c5c(sc4n3)CC(C)CC5)c(=O)oc2c1` (stereo not drawn), the Potency is 20.6 µM (active).

On to `c1ccc2c(c1)Cc1cc3ccccc3nc1-2`, for which the Potency was 9.2 µM (active).

Regarding `Cc1ccc(S(=O)c2ccc([N+](=O)[O-])c3nonc23)cc1` (stereo not drawn), the Potency entry was “inactive”.

For `CCNc1cc(N2CCN(C3CCCCC3)CC2)c2noc3c2c1C(=O)c1ccccc1-3`, the Potency is 13 µM (active).

`CN(C)c1ccc(/C=C2\C(=N)N3N=C(CC(=O)N4CCCCC4)SC3=NC2=O)cc1`: the Potency is 3.26 µM (active).

As to `CN1C(=S)N(c2cccnc2)C(=O)/C1=C\c1ccc(N(C)C)cc1`, the Potency was 9.94 µM (active).

`CCCN1C(=O)C(Cc2nc3ccccc3c(=O)n2CC)c2cc(Br)ccc21` (stereo not drawn): the Potency result is “inactive”.

Turning to `CC(=O)c1c(C)oc2c1cc(NS(=O)(=O)c1ccc(Br)cc1)c1ccccc12`, the Potency was 2.91 µM (active).
